Active and inactive are the calls of the source. A call without a number means that no potency is given here. Calls come from the whole dose curve.
Assay: G protein-coupled receptor (GPCR) small molecule agonists, calcium flux assay: HEK293 wild type cell line counter screen (AID 1920065)
Conditions: HEK293 WT calcium flux, fluorescence, agonist mode; series mostly up to 57.6 µM; activation: at the top concentration
From the text: U.S. Tox21 Program National Center for Advancing Translational Sciences [NCATS] Division of Preclinical Innovation [DPI] U.S. Environmental Protection Agency [EPA] National Institutes of Environmental Health Sciences [NIEHS] National Toxicology Program [NTP] U.S. Food and Drug Administration [FDA] Assay overview: The increased intracellular calcium release that occurred upon G protein-coupled receptor (GPCR) activation led to the frequent use of calcium flux assays to detect GPCR activation. For the purpose of studying and screening compounds that may activate GPCR, receptor-overexpressing models were typically generated using Hek293 wild-type (WT) cells. In order to eliminate the compounds that may have induced calcium release for non-specific activation, a counter-assay utilizing calcium flux on Hek293 WT cells was performed. The data were formulated in order to serve as a control for any calcium flux detection utilizing Hek293 cells with either GPCR overexpression or gene modification. The procurement of Hek293 WT cells from ATCC. Fluorescence intensity can be utilized to determine the activation of the compound in a calcium flux assay. As a counter control, this cell line was utilized to screen the Tox21 10K compound library.
Assay Protocol Summary: Hek293 cells were dispensed at 1500cells/4uL/well in 1536-well black wall/clear bottom plates using a multidrop dispenser. After the assay plates were incubated at a 37 C/5% CO2 incubator for 18 hours, 4 uL of Calcium Dye Solution was added to each well. The plates were incubated at 37 C for 1 hour. For agonist mode, 23 nL of compounds dissolved in DMSO, positive control (ATP) or DMSO only was transferred to the assay plate by a pin tool station. The fluorescence intensity in the plates was measured using FDSS 7000EX kinetic plate reader with a filter set of Ex/Em=480/540 for 3 min at 1 sec intervals. Each test compound was measured at 15 concentrations and in triplicates.

Compound	activation	Potency
CC(=O)C(Cl)Cl	-0.046% (inactive)	–
CCC(=O)Nc1ccc(Cl)c(Cl)c1	–	inactive
N#CC(c1ccccc1)c1ccccc1	–	inactive
NC(=S)Nc1ccccc1	–	inactive
O=S(=O)(O)OOS(=O)(=O)O	–	inactive
CCCCC#N	0.194% (inactive)	–
CCOS(C)(=O)=O	0.152% (inactive)	–
CC(C)(N)Cc1ccccc1Cl	-0.322% [at 26.5 µM] (inactive)	–
CCCCCCCCCCCCBr	0.587% (inactive)	–
Cc1cccc(N)c1C	–	inactive
COP(=O)(OC)C(O)C(Cl)(Cl)Cl (stereo not given)	–	inactive
Nc1c(Oc2ccccc2)cc(O)c2c1C(=O)c1ccccc1C2=O	-0.138% [at 26.5 µM] (inactive)	–
CNC(=O)CSP(=S)(OC)OC	–	inactive
N#CC1(N=NC2(C#N)CCCCC2)CCCCC1	1.13% (inactive)	–
Cl/C=C/CCl	-0.467% (inactive)	–
C[N+](=O)[O-]	-0.145% (inactive)	–
CCOc1nc(F)cc2nc(S(=O)(=O)Nc3c(Cl)cccc3Cl)nn12	0.489% (inactive)	–
Cc1cccc([N+](=O)[O-])c1	–	inactive
Nc1cccc2ccccc12	–	inactive
C[CH2][Hg][S]c1ccccc1C(=O)O	–	inactive

Compound	activation	Potency
O=C1c2ccccc2C(=O)N1SC(Cl)(Cl)Cl	8.36% (inactive)	–
CCCCCc1cc(O)cc(O)c1	–	inactive
Cc1cc(Cl)ccc1OC(C)C(=O)O (stereo not given)	–	inactive
Sc1ccccc1Cl	1.36% [at 26.5 µM] (inactive)	–
O=C(NC(=O)c1c(F)cccc1F)Nc1cc(Cl)c(OC(F)(F)C(F)C(F)(F)F)cc1Cl (stereo not given)	–	inactive
CNC(=O)NC(O)C(Cl)(Cl)Cl (stereo not given)	1.93% [at 26.5 µM] (inactive)	–
Cc1cc(Cl)ccc1OCCCC(=O)O	–	inactive
C#CCOC(=O)/C=C(C)/C=C/CC(C)CCCC(C)C (stereo not given)	0.558% (inactive)	–
Cc1cc(N=Nc2ccccc2C)ccc1N	–	inactive
COC(=O)c1ccccc1CS(=O)(=O)NC(=O)Nc1nc(OC)cc(OC)n1	0.654% (inactive)	–
c1ccc2c(c1)CCCC2	–	inactive
CC(C)CC(C)(c1ccc(O)cc1)c1ccc(O)cc1	–	inactive
O=C(CCN1CC1)OCC(CO)(COC(=O)CCN1CC1)COC(=O)CCN1CC1	0.213% (inactive)	–
ClCOCCl	0.635% (inactive)	–
O=S(=O)(Cl)Cl	-0.504% (inactive)	–
CNC(=O)Oc1ccccc1OC(C)C	–	inactive
Cc1cccc(C)c1NC(=O)CN1CCCC1=O	–	inactive
c1cc2c3c(cccc3c1)CC2	–	inactive
NC(=O)O	0.903% (inactive)	–
Cc1cc(C)cc(C)c1	–	inactive
